According to the supplement of paper PMC11732987, “Enantioselective OTUD7B fragment discovery through chemoproteomics screening and high-throughput optimisation” (Communications Chemistry, 2025):

Assays:
Test in all cases: log2 ratio of Biotin-Ahx-Ub-VS probe labelling (fragment/DMSO); higher = less target engagement (more negative = stronger competition), active = hit call of the paper (q ≤ 0.05, log2 ratio ≤ -1)
Settings in all cases: compound concentration: 200 uM; treatment time: 3 h
USP34 = USP34 (UniProt Q70CQ2)
Method in brief: (§1)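 Labelled DUBs were enriched with NeutrAvidin, digested with LysC and trypsin, and run by diaPASEF LC-MS/MS. The labelling used Biotin-Ahx-Ub-VS at 0.5 µM final for 1 h on HEK293T lysate (495 µg per sample) previously treated in triplicate with fragment at 200 µM or vehicle for 3 h. Values are average log2 fragment/vehicle ratios by unpaired t-test on global-median-normalised Spectronaut quantities of proteins with ≥2 unique peptides.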

USP36 = target: T1, USP36 (UniProt Q9P275)
T1 sequence (whole entry): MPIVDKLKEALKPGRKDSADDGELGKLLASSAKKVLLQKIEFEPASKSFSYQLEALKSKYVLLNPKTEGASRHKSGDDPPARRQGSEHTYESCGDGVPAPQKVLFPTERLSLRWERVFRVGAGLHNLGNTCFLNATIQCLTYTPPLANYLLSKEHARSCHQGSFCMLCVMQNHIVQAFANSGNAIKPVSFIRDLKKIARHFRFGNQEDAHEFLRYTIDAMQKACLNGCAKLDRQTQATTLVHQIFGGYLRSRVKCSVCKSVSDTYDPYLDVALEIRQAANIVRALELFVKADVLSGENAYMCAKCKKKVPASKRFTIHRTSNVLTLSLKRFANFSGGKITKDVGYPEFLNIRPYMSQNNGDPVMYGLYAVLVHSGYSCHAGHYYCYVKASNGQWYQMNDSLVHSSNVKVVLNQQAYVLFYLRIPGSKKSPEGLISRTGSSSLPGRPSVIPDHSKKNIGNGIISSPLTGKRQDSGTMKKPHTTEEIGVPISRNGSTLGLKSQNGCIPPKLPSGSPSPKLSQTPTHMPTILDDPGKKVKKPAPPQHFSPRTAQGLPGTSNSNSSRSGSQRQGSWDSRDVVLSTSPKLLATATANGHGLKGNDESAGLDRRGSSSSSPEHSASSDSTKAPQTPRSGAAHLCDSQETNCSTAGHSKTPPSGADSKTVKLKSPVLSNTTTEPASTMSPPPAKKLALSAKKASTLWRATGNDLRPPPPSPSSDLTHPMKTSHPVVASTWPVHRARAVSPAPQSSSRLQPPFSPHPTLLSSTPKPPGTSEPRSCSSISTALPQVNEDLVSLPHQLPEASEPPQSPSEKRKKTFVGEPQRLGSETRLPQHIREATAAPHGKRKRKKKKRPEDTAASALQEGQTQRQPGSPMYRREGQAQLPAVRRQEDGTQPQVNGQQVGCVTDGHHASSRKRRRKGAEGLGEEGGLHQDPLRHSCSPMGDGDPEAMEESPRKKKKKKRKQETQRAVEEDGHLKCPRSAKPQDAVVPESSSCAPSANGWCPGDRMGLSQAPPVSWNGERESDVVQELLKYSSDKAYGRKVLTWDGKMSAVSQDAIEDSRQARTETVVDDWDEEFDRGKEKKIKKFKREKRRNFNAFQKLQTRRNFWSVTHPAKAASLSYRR
Method in brief: as §1

USP38 = target: T2, USP38 (UniProt Q8NB14)
T2 sequence (whole entry): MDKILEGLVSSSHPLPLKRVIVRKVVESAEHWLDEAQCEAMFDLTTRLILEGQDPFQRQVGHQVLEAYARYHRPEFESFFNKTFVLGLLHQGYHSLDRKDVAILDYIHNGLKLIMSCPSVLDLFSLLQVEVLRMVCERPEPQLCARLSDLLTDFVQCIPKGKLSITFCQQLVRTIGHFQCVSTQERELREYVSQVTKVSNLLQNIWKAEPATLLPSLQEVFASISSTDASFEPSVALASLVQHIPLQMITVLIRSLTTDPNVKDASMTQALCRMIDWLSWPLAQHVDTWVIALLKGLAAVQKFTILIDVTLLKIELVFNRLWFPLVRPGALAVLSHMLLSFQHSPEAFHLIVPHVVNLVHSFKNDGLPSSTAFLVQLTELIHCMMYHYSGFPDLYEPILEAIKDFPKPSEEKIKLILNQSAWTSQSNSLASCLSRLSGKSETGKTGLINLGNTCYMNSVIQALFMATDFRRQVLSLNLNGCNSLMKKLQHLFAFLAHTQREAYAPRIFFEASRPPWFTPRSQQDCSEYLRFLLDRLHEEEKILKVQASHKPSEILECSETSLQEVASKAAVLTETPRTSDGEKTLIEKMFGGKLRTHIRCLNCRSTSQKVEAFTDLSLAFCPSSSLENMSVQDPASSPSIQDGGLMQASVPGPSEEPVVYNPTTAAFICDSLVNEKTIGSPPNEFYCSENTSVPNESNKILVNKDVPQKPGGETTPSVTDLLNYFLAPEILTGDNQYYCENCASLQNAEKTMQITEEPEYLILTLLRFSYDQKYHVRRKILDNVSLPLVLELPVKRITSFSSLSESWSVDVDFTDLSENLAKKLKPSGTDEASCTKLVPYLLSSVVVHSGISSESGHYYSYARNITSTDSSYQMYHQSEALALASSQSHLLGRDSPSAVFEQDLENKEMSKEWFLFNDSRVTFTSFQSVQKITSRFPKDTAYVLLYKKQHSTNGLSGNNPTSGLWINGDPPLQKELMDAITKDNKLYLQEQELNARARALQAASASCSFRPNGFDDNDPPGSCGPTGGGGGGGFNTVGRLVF
Method in brief: as §1

USP39 = target: T3, USP39 (UniProt Q53GS9)
T3 sequence (whole entry): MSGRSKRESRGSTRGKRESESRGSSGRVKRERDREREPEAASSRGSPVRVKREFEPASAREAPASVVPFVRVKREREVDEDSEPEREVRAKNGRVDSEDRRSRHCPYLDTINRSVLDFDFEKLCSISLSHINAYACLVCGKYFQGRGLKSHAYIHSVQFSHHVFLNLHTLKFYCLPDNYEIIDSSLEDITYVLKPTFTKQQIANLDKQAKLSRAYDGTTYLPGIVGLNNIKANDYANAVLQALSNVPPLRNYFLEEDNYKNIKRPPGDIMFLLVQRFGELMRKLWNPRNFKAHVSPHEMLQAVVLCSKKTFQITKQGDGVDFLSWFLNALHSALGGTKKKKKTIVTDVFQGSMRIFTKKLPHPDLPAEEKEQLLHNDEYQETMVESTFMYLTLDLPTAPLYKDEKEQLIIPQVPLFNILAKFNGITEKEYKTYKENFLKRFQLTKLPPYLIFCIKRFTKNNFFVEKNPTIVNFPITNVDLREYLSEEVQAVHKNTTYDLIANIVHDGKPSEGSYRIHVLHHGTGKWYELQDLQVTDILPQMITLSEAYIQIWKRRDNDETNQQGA
Method in brief: as §1

USP4 = target: T4, USP4 (UniProt Q13107)
T4 sequence (whole entry): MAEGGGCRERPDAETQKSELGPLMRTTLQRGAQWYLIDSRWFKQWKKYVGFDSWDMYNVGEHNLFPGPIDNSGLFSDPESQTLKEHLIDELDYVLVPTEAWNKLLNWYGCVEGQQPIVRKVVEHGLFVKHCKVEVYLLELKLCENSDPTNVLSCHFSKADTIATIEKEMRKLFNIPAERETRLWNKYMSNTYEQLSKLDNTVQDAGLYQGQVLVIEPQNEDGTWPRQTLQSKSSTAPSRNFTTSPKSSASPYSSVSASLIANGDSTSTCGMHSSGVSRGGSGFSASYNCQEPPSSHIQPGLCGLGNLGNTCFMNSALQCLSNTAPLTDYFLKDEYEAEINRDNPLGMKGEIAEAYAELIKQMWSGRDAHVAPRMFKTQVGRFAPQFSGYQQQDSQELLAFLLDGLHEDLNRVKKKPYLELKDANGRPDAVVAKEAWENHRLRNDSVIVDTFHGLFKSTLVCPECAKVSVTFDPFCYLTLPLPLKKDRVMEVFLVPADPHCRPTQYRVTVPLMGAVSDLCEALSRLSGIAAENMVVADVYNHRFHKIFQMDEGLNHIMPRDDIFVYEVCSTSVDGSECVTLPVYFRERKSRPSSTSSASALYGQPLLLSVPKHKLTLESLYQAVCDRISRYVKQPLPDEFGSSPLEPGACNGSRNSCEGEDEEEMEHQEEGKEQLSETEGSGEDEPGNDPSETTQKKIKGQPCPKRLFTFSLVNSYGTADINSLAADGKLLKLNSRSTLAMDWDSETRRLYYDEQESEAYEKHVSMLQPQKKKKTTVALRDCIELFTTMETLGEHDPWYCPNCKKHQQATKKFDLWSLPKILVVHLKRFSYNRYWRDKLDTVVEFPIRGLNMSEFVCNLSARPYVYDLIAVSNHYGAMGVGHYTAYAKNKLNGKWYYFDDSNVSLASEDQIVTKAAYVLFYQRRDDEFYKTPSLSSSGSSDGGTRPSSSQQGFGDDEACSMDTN
Method in brief: as §1

Measured: log2 ratio of Biotin-Ahx-Ub-VS probe labelling

USP34, sequence (Q70CQ2 whole entry, the tested form may be a part): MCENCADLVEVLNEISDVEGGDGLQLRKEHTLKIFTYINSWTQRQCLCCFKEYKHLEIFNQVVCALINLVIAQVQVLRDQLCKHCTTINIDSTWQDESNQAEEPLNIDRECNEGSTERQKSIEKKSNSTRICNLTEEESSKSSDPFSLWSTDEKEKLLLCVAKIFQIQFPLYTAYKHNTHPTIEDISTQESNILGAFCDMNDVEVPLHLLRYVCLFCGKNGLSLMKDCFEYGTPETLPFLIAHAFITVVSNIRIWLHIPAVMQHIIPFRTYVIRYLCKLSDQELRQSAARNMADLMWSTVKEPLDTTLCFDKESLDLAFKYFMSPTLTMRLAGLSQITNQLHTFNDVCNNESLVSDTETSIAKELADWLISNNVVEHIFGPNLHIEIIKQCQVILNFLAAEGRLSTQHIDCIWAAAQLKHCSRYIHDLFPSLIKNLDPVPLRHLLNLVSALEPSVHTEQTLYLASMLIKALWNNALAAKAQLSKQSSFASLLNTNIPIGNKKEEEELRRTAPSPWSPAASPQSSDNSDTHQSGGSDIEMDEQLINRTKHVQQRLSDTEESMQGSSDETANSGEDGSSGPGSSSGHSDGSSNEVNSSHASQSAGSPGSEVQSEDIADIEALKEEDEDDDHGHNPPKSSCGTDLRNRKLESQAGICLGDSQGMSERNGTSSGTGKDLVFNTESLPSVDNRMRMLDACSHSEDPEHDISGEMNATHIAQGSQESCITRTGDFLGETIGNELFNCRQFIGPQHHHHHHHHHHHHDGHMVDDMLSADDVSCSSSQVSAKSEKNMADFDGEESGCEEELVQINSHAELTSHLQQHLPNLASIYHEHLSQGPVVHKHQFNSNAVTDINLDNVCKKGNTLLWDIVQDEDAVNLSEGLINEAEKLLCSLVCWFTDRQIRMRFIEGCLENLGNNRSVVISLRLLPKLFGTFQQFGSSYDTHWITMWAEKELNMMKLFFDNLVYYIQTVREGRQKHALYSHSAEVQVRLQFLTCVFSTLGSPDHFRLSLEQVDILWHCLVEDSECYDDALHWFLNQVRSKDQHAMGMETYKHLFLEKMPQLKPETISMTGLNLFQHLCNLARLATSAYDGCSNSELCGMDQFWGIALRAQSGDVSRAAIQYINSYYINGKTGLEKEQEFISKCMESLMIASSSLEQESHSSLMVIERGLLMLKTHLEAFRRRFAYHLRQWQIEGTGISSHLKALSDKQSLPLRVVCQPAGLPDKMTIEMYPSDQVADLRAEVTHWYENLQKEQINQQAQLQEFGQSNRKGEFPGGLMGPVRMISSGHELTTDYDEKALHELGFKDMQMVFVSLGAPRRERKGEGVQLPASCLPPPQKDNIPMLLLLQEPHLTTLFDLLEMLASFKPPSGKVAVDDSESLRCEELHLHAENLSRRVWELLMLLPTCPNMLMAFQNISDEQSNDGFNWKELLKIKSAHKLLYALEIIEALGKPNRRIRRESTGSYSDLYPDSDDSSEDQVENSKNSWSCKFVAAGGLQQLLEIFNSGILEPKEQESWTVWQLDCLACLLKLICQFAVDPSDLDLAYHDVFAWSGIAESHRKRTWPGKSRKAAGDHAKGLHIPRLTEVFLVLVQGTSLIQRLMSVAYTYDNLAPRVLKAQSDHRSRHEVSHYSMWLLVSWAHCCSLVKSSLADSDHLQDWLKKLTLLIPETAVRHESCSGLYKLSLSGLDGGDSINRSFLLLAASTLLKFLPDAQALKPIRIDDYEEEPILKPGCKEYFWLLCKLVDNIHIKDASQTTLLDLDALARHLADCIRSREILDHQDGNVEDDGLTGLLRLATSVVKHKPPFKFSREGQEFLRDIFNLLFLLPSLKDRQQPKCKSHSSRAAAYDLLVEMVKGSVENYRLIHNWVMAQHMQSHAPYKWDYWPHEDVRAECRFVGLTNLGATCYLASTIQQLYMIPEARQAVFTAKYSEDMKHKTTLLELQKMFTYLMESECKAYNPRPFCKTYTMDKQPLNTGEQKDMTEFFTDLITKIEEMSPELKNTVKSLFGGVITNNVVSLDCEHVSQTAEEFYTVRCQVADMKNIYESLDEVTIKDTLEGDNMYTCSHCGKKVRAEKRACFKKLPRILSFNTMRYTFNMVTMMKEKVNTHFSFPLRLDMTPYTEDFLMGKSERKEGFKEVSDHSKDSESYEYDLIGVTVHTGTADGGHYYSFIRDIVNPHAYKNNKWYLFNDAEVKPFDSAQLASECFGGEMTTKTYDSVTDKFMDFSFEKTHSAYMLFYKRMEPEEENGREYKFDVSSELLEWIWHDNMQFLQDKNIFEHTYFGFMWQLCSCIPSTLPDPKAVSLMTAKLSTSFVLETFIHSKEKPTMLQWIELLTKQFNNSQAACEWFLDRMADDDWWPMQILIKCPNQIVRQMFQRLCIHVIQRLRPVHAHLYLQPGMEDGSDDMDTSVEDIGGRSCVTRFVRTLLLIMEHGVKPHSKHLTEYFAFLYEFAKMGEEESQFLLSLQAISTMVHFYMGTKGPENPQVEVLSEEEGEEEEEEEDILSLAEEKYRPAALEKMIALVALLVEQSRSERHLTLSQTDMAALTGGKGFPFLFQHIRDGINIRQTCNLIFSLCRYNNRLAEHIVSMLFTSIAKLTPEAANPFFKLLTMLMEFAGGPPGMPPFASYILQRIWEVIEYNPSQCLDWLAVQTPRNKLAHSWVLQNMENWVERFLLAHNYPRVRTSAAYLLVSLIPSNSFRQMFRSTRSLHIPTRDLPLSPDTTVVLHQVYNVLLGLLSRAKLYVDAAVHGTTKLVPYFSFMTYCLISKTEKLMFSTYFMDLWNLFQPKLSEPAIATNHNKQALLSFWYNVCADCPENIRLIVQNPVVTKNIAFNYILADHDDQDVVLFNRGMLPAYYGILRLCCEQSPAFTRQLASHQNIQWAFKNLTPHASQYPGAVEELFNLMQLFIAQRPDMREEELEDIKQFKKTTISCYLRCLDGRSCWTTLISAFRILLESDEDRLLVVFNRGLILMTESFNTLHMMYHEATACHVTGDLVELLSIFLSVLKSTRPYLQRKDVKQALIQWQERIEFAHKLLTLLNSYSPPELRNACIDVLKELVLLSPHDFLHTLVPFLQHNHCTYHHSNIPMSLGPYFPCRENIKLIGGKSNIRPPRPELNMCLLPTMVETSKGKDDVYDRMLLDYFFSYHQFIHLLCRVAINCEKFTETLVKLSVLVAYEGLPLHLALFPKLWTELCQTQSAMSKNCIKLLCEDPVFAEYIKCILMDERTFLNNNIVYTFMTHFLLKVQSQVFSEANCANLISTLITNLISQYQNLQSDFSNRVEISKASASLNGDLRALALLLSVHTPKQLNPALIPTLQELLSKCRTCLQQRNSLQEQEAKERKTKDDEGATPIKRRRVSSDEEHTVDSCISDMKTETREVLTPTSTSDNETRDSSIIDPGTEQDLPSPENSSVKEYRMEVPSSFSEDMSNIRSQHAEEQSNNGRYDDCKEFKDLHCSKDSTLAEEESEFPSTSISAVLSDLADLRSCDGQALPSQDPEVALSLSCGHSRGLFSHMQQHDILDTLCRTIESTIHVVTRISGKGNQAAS

N#Cc1ccc(Cl)cc1NC(=O)CCl
inactive: USP34 -0.22 | USP36 0.137 | USP38 -0.0529 | USP39 -0.0922 | USP4 -0.0565
